L3MBTL1 block: L3MBTL1 (human) inhibition | Q9Y468 | AlphaScreen L3MBTL1–H3K9me1 peptide binding | Potency, µM (titrated, usually from 57.1 µM), inactives show top-dose activity, negative = inhibition, actives largely listed as inhibitors | hit rate 0.66% among 230,000 | AID 485360; also: % is scaled to controls: 0 for no effect and ±100 for the full control effect; nearly all actives have a fitted effect of over 60% in size
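AlphaScreen proximity signal between nickel-chelate acceptor and streptavidin donor beads (final 10 ug/mL) reports binding of 50 nM L3MBTL1 to 75 nM biotin-H3 K9me1 peptide; complex incubated with compounds 30 min at room temperature; cefsulodin titration as control.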
G9a inh: G9a (human) methyltransferase inhibition; Q96KQ7; G9a H3K9 monomethylation, AlphaScreen, 2 h; Potency, µM (series often up to 102 µM), for the others: at the highest dose activity, negative = inhibition, most hits filed as inhibitors; hit rate 8.8% among 350,000; also: % is scaled to controls: 0 for no effect and ±100 for the full control effect; nearly all actives have a fitted effect of over 75% in size
Target sequence (Q96KQ7 913-1193 limits assumed): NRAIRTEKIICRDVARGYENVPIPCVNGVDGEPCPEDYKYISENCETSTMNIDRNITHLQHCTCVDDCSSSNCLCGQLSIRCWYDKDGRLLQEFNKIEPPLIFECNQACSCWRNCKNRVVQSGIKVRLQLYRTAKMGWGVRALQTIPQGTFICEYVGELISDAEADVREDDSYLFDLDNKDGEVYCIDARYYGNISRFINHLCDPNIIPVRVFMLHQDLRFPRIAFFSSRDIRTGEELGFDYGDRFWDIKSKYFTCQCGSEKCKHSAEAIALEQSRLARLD
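Methyltransferase reactions run at room temperature for 2 h (20 nM enzyme, 500 nM biotin-H3K9 peptide, 20 uM SAM) after a 15 min compound preincubation; product detected by AlphaScreen beads and anti-H3K9me1 antibody.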
BAZ2B inh: BAZ2B (human) inhibition. Q9UIF8. hit rate 4.4% among 360,000. AlphaScreen BAZ2B-H3K14Ac peptide displacement. Potency, µM (series often up to 114 µM), for inactives: top-dose activity change, negative = inhibition, hits mostly inhibitors; also: % is scaled to controls: 0 for no effect and ±100 for the full control effect; nearly all actives have a fitted effect of over 60% in size
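AlphaScreen displacement of biotin-H3(5-23)K14Ac peptide (50 nM final) from BAZ2B (50 nM final) in PBS pH 7.4, 0.01% Tween-20; complex preformed 30 min RT, then compounds (top 110 uM) 30 min RT, beads 20 min dark.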
HP1b chromo inh: HP1-beta chromodomain-methylated histone interaction inhibition; P83916; hit rate 0.56% among 390,000; AID 540317; AlphaScreen HP1-beta / biotin-H3K9me3 peptide binding; Potency, µM (doses to about 114 µM), for the others: at the highest dose activity change, negative = inhibition, most hits filed as inhibitors; also: nearly all actives have a fitted effect of over 70% in size
Target sequence (P83916 whole entry, looked up): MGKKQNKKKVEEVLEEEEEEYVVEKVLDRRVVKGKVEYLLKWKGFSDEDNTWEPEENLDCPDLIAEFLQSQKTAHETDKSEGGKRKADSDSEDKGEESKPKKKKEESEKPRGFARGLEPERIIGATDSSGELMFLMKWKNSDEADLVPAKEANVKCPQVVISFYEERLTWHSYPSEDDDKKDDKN
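Compound inhibition of the preformed complex between 50 nM HP1-beta and 50 nM biotinylated H3K9me3 peptide was read by AlphaScreen. Buffer was PBS pH 7.4 with 0.01% Tween-20. Incubations ran 30 min at room temperature, with 10 ug/mL donor/acceptor beads.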
JMJD2A Tudor inh: JMJD2A Tudor domain (human) inhibition; O75164; hit rate 4.4% among 390,000; AlphaScreen JMJD2A-Tudor / H3K4me3 peptide binding; AID 504339; Potency, µM (doses to about 114 µM), without a hit: top-dose activity change, negative = inhibition, actives largely listed as inhibitors; also: % is scaled to controls: 0 for no effect and ±100 for the full control effect; nearly all actives have a fitted effect of over 50% in size
* hit, by the source's call; ? = inconclusive; . = no result given; ! = a repeat was not active; [ ] = another dose, or the depositor's remark. Shown are actives, neighbours in structure and some others; about 11% of the full set was active somewhere. Calls follow the shape of the dose curve; as a rule, active = well fitted inhibition curve with a large enough effect; inconclusive = small, poorly fitted or top-dose-only effect; inactive = no such curve, though single readings can be large or run the other way. Potency is read from the fitted curve at half-maximal effect.

SMILES	L3MBTL1 block	G9a inh	BAZ2B inh	HP1b chromo inh	JMJD2A Tudor inh
CC1(C)OC(c2ccccc2)=C/C(=C/C=C2C(=O)NC(=O)NC2=O)O1	.	35µM*	-37%	-4%	-31%
CN1C(=O)N(C)C(=O)C2(Cc3cc(NC(=O)c4ccccc4)ccc3N3CCCC32)C1=O (stereo unspecified)	.	32µM*	-18%	45%	-23%
Cc1cc(C=C2C(=O)N(C)C(=O)N(C)C2=O)c(C)n1-c1ccccc1	.	7.9µM*	-8%	65%	-5%
COc1cc(Br)cc(CN2CCN(C)CC2)c1O	.	?	?	20%	-16%
C/C(CC(c1ccccc1)c1c(O)c2ccccc2oc1=O)=N\Nc1ccc([N+](=O)[O-])cc1[N+](=O)[O-] (stereo unspecified)	.	14µM*	35µM*	?	35µM*
COc1ccc(C=O)cc1	-5%	-4%[0.501 µM]	1%	49%	3%
O=C1C2CCCN2C(c2cccnc2)N1c1cccc(Cl)c1 (stereo unspecified)	.	-1%	6%	25%	-1%
Cc1cc(=O)n2[nH]c(C)cc2n1	.	-34%	5%	61%	-7%[11.4 µM]
O=C(CCS(=O)(=O)c1ccccc1)Nc1nnc(-c2ccco2)o1	.	32µM*	50µM*	23%	25µM*
c1ccc(-c2nc(N3CCOCC3)s[n+]2-c2ccccc2)cc1	3%	1.1µM*	-33%	?	18µM*
Cc1c(CCC(=O)N2CCCCC2)c(=O)oc2cc3occ(C(C)(C)C)c3cc12	.	-32%[59 µM]	-4%	17%	?
COc1ccc(CCn2c(O)c(C=Nc3ccc(F)cc3)c(=O)[nH]c2=O)cc1OC	1%	.	-3%	20%	-24%
COc1cc(C=C2C(=O)NC(=O)NC2=O)ccc1OS(=O)(=O)c1ccccc1[N+](=O)[O-]	.	10µM*	50µM*	?	32µM*
COc1cc(N2CCOCC2)ccc1/C=C1\C(=O)NC(=O)N(Cc2cccs2)C1=O	.	32µM*	1%	20%	-19%
CCOC(=O)Cn1c(-c2ccccc2)ccc(C#N)c1=O	29%	9%[59 µM]	43%	91%	48%
Nc1nc(N)c2nc(CNc3ccc(C(=O)NC(CCC(=O)O)C(=O)O)cc3)cnc2n1 (stereo unspecified)	3%	2.7µM*!	-35%	.	.
Cc1ccc(NC(=O)CSc2nc(-c3ccco3)cc(C(F)(F)F)n2)c(C)c1	.	16%[59 µM]	1%	42%	4%
COc1ccccc1N1CCN(Cc2ccc3c(c2)OCO3)CC1	.	.	.	?	20µM*
CN(C)/C=C1/C(=O)NC(=O)N(CCNc2ncc(C(F)(F)F)cc2Cl)C1=O	-9%	45µM*	?	-10%	-28%
O=C(c1c[nH]c(C(=O)C(Cl)(Cl)Cl)c1)c1ccccc1Cl	.	-2%[59 µM]	?	11%	?
O=C1CC(=O)N(Cc2ccccc2)C(=S)N1	.	79µM*	-5%	-1%	-17%
Cc1cccc(N2C(=O)NC(=O)/C(=C/c3ccc([N+](=O)[O-])o3)C2=O)c1	6.3µM*	?	22µM*	?	20µM*
COC(=O)c1c(C)n(Cc2ccco2)c2ccc(O)cc12	.	?	-35%	13%	-12%
CCCCn1c(O)c(/C=N/N2CCCCC2c2cccnc2)c(=O)[nH]c1=S (stereo unspecified)	-12%	8.9µM*	-7%	30%	-8%
Cc1ccc(N2C(=O)NC(=O)/C(=C\c3cc(C)n(-c4cc(C(=O)O)cc(C(=O)O)c4)c3C)C2=O)cc1	.	35µM*	?	?	32µM*
SMILES	L3MBTL1 block	G9a inh	BAZ2B inh	HP1b chromo inh	JMJD2A Tudor inh
O=C1C=CC2C3C(=O)N(c4ccccc4)C(=O)C3C1N2Cc1ccccc1 (stereo unspecified)	.	.	.	44%	-3%
COc1ccc(C(=O)C2CN(C)CC2c2ccc(Cl)cc2)cc1 (stereo unspecified)	?	-35%	-24%	32%	-17%
O=C(Oc1ccccc1)N1CCC2(CCCN(Cc3nccs3)C2)CC1	.	-8%[12.7 µM]	.	.	.
O=c1oc2ccccc2c(O)c1C(c1ccc([N+](=O)[O-])cc1)c1c(O)c2ccccc2oc1=O	?	40µM*	56µM*	1%	?
O=c1[nH]c(=O)n(Cc2ccco2)c(O)c1/C=N/N1CCCCCC1	-12%	?	-8%	7%	-13%
O=S1(=O)OCCC(c2ccccc2)N1Cc1ccccc1 (stereo unspecified)	7%	-1%	-4%	51%	26%
O=C(O)C1CN(CP(=O)(O)O)CCN1 (stereo unspecified)	.	20%[59 µM]	.	.	.
O=C(c1ccco1)N1CCC[C@@]2(CCN(Cc3ccncc3)C2)C1	.	7%[12.7 µM]	.	.	.
COc1ccc(CCn2c(O)c(/C=N/NC(=O)c3ccncc3)c(=O)[nH]c2=O)cc1OC	-5%	4%	?	20%	-27%
Cc1ccc2c(c1)=NC(=O)/C(=C/c1c(O)[nH]c(=O)[nH]c1=O)C=2	.	?	-12%	31%	-16%
CCc1ccc(CN2CCN(Cc3cc(Br)ccc3O)CC2)cc1	.	25µM*	45µM*	25µM*	22µM*
CCCOc1ccc(N2CC(C(=O)Nc3ccccc3F)CC2=O)cc1 (stereo unspecified)	0%	?	2%	27%	-8%
CN1/C(=C\C=C2C(=O)NC(=O)NC2=O)C(C)(C)c2ccccc21	.	18%[59 µM]	-12%	37%	4%
CC(N)C(=O)NC1C2C(=C(O)CC(O)C2O)C(=O)OC1(C)C(Cl)Cl (stereo unspecified)	.	.	.	-10%	25µM*
CCN1C(=O)c2ccccc2Sc2ccc(NC(=O)c3ccc(C)c(F)c3)cc21	.	2%[59 µM]	1%	25%[57 µM]	?
CCC(C)/C=C(C)/C=C/C1=CC2=C(Cl)C(=O)C(C)(OC(C)=O)C(=O)C2=CO1 (stereo unspecified)	?	-45%[12.7 µM]	25µM*	?	35µM*
Cc1ccccc1CN1CCN(c2ccc(Cl)cc2)CC1	13%	13µM*	?	-12%	4µM*
C[C@@H]1O[C@@H](O[C@H]2C[C@@H](O)[C@]3(CO)[C@H]4[C@H](O)C[C@]5(C)[C@@H]([C@@H]6COC(=O)C6)CC[C@]5(O)[C@@H]4CC[C@]3(O)C2)[C@H](O)[C@H](O)[C@H]1O	.	23%[12.7 µM]	.	.	.
COc1ccc(OC)c(C2C(C#N)=C(N)Oc3c2c(C)nn3-c2ccc(C)cc2)c1 (stereo unspecified)	-3%	25µM*	50µM*	?	-18%[11.4 µM]
CNCCc1c(C)n[nH]c1C	-1%	?	0%	20%	-9%
COc1cc(N2CCOCC2)ccc1C=C1C(=O)NC(=O)NC1=O	25%	79µM*	0%	-12%	-10%
CCCc1nc(SC)ncc1C(=O)Nc1ccc(Cl)cc1C(=O)c1ccccc1	.	1%[59 µM]	-13%	-17%	-26%
O=C(Nc1ccccc1)N1CC[C@@]2(CCCN(C(=O)Oc3ccccc3)C2)C1	.	-1%[12.7 µM]	.	.	.
CCOC(=O)C1CCN(/C=C2/C(=O)NC(=O)N(Cc3ccco3)C2=O)CC1	14µM*	?	?	-13%	?
CCN(CCO)c1ccc(N=Cc2c(O)n(C)c(=S)[nH]c2=O)cc1	.	35µM*	56µM*	14%	?

Bioassay records from PubChem BioAssay.
